This is an account of results in PubChem BioAssay (NCI).

The panel holds about 83,000 compounds, 20% with a hit somewhere; the sample as a whole holds those more often.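 Negative percent growth values reflect cell death: -40 means 40% of the cells present at the start died, and -100 means all died.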 Values without a mark were called inactive. Activity calls are given as the source filed them. Rule for the calls: active = growth percent below 10; inactive = the rest.

The assay relates to UACC-257 melanoma. Kind of assay: NCI-60 one-dose screen, 48 h (100 = growth as untreated, 0 = no growth, -100 = all killed). The following applies: 10 µM unless noted.
With `Cc1cccc2c1NC(=O)C2(c1ccc(O)cc1)c1ccc(O)cc1`, the growth was 79.4%.

`CN1CCN(Cc2ccc3c(NNC(=O)c4ccccc4)nc4cc(F)ccc4n23)CC1`: the growth is 11.8%.

`COc1ccc2[nH]cc(-c3nc(-c4cn(C)c5c(Cl)nccc45)cs3)c2c1`: the growth was -33% (active).

For `O=C(CCc1nnc(Cn2cnc3nc[nH]c3c2=O)o1)c1nc2ncccc2[nH]1`, the growth is 105%.

For the compound `CC1=Nc2cnc(Nc3ccc(OCCN4CCCCC4)cc3)nc2Nc2ccccc21`, the growth is 87.6%.

Take `Cc1nc2ncnc(Cl)c2[nH]1`: the growth was 91.1%.

In the case of `CC(C)(C)[Si](C)(C)O[C@H]1C(=O)C=CN2CC=C[C@@H]12`, the growth is 93.6% [100 µM].

Regarding `c1cnc2[nH]cc(-c3csc(-c4cn(CCCN5CCOCC5)c5ccccc45)n3)c2c1`, the growth is 85%.

For `Cc1ccccc1Cn1cnc2ccc(-c3cc(NC(=O)c4ccc(NC5CCN(C)CC5)cc4)n[nH]3)cc21`, the growth is 81%.

Take `COC(C(=O)[C@@H](O)[C@@H](C)O)[C@@H]1Cc2cc3cc(O[C@H]4C[C@@H](O[C@H]5C[C@@H](O)[C@H](O)C(C)O5)[C@H](O)C(C)O4)cc(O)c3c(O)c2C(=O)[C@H]1O[C@H]1C[C@@H](O[C@H]2C[C@@H](O[C@H]3C[C@@H](OC)[C@H](O)C(C)O3)[C@@H](O)C(C)O2)[C@H](O)C(C)O1` (some centres not stated): the growth was 19.9%.

For the compound `Cc1cc(Cl)ccc1Nc1nc(C(F)(F)F)ccc1C(=O)N/N=C/c1ccc([N+](=O)[O-])cc1`, the growth was -13.1% (active).

Turning to `COc1cc(N2C(=O)[C@H](O)C2c2ccc(SC)cc2)cc(OC)c1OC` (some centres not stated), the growth is 42.1%.
